Each structure is given as a SMILES string. Among all 340,000 compounds or so, about 1,000 (0.29%) were called active. Only a sample is shown. Potency and affinity values are given separately. Unmarked numbers belong to inactive results. Rule as the data show it: inconclusive = inhibition above about 27% without an active follow-up result; inactive = below that.

This test is described as follows: NS1A inhibition, H1N1 influenza, cell based functional assay (AID 504329). Particulars: percent inhibition, at 12.5 µM, active compounds read high.
Broadly, the inhibition is the relative decrease from the control value, in per cent. For the compound `O=[N+]([O-])c1cccc(Nc2c([N+](=O)[O-])ccc3nonc23)c1`, the inhibition is 11.8%.

As to `Cc1ccc(Nc2c([N+](=O)[O-])ccc3nonc23)c(C)c1`, the inhibition was 24.2%.

For `COc1ccccc1CNC(=O)CSC1=NCCS1`, the inhibition is -11.3%.

Turning to `CSc1ccccc1OCc1cc(C(=O)NCCN2CCCC(O)C2)no1` (stereo unspecified), the inhibition is 14.2%.

`CC(NC(=O)COC(=O)C12CC3CC(CC(Br)(C3)C1)C2)c1ccccc1` (stereo unspecified): the inhibition is 4.11%.

On to `O=C(N/N=C/c1c(O)ccc2ccccc12)c1cccc(C(F)(F)F)c1`, for which the inhibition is 5.26%.

In the case of `O=C(NN=Cc1c(O)ccc2ccccc12)c1ccc2c(c1)OCO2`, the inhibition was 3.47%.

With `O=C(N/N=C/c1cccc2ccccc12)c1cccnc1`, the inhibition was -1.84%.

For `Cc1ccc(C(=O)N/N=C/c2c(O)ccc3ccccc23)cn1`, the inhibition is -7.55%.

In the case of `CCOc1ccc2ccccc2c1/C=N/NC(=O)c1ccncc1`, the inhibition was -4.1%.

With `O=C(N/N=C/c1c(O)ccc2ccccc12)c1ccc(Br)o1`, the inhibition is -3.25%.

As for `O=C(N/N=C\c1c(O)ccc2ccccc12)c1cncc(Br)c1`, the inhibition is -2.66%.

As to `O=C(N/N=C\c1c(O)ccc2ccccc12)c1ccc(O)cc1`, the inhibition was 3.55%.

For the compound `COc1ccc(-c2nnnn2-c2ccc(F)cc2F)cc1`, the inhibition is -3.82%.

Turning to `COP(=O)(OC)C1(O)C(=O)Nc2ccc(Br)cc21` (stereo unspecified), the inhibition is -4.97%.

As to `Nc1c(C(=O)NCc2ccc3c(c2)OCO3)nnn1Cc1ccc(Br)cc1`, the inhibition is 1.55%.

With `N#CC(Cc1ccccc1)(Cc1ccccc1)C(=O)NN`, the inhibition was -3.45%.

Consider `COC1CCCCC1NS(=O)(=O)c1ccccc1` (stereo unspecified), for which the inhibition was 1.39%.

As for `CCCCC(=O)NC(c1cccc([N+](=O)[O-])c1)c1ccc2cccnc2c1O` (stereo unspecified), the inhibition was 17.2%.

As for `CC(=O)NC(c1ccc(C(C)C)cc1)c1ccc2cccnc2c1O` (stereo unspecified), the inhibition is -6.08%.

`COc1ccc(C(NC(C)=O)c2ccc3cccnc3c2O)c(OC)c1` (stereo unspecified): the inhibition is 20.8%.

On to `CC(=O)NC(c1ccc2ccccc2c1)c1ccc2cccnc2c1O` (stereo unspecified), for which the inhibition is 23.8%.

For `CC(C)C(=O)NC(c1cccc([N+](=O)[O-])c1)c1ccc2cccnc2c1O` (stereo unspecified), the inhibition is 17.9%.

On to `CC(C)C(=O)NC(c1ccco1)c1ccc2cccnc2c1O` (stereo unspecified), for which the inhibition was 23.1%.

On to `C=CCNC(=O)c1onc(CSc2ccc(F)cc2)c1C(=O)NCC=C`, for which the inhibition is 8.73%.

As for `CCOCCc1nnc(NC(=O)C2CC(=O)N(c3ccc(OCC)cc3)C2)s1` (stereo unspecified), the inhibition was -1.86%.

For the compound `C[C@@H]1CC[C@@]2(O[C@H](CCO)C[C@H](O)[C@H]2O)O1`, the inhibition is -1.57%.

For `CCCSc1nc(-c2ccccc2)cc(C(F)(F)F)c1C#N`, the inhibition was -2.3%.

`COc1ccc(N2CCN(C(=O)Cc3ncc(C(F)(F)F)cc3Cl)CC2)cc1`: the inhibition was -8.89%.

With `O=C(O)c1ccc(NS(=O)(=O)c2ccc3c(c2)C2C=CCC2C(c2ccccc2F)N3)cc1` (stereo unspecified), the inhibition was 18.1%.

`COc1ccc(NS(=O)(=O)c2ccc3c(c2)[C@H]2C=CC[C@H]2[C@@H](c2ccc(C(=O)O)cc2)N3)cc1`: the inhibition was 24.1%.

With `Cn1nnnc1SCC(=O)N1CCc2ccccc21`, the inhibition is -9.92%.

In the case of `O=C1/C(=C/c2ccncc2)N2CCC1CC2`, the inhibition is -8.83%.

As to `CC(C)CC(=O)Nc1nnc(SCC(=O)NCC2CCCO2)s1` (stereo unspecified), the inhibition is -4.89%.

Regarding `CCc1nnc(NS(=O)(=O)c2ccc(N/C=C\C(=O)c3ccc(C)cc3)cc2)s1`, the inhibition was 2.79%.

As to `COC(=O)c1ccccc1NC(=O)CSc1ncccn1`, the inhibition was -13.4%.

Regarding `Cc1cc(C)nc(NN2C(=O)C=CC2=O)n1`, the inhibition was 0.34%.

As to `CC(=O)c1ccc(Nc2nc(C)cc(C)n2)cc1`, the inhibition is 0.38%.

On to `Cn1c(SCC(=O)Nc2nccs2)nnc1-c1ccncc1`, for which the inhibition is 2.71%.

On to `CCOC(=O)C(C)Oc1cccc2c(=O)n(CC(=O)NCCc3ccccc3)ccc12` (stereo unspecified), for which the inhibition was 0.03%.

For `CC(C)C(OC(=O)c1cccs1)C(=O)NCc1ccc2c(c1)OCO2` (stereo unspecified), the inhibition is -1.71%.

Turning to `Cc1cccc(NC(=O)c2ccc3nccnc3c2)c1C`, the inhibition was 0.36%.

Take `COc1cc(NC(=O)c2ccccc2F)c(OC)cc1NC(=O)CN1CCCCC1`: the inhibition is -0.03%.

In the case of `N/C(=N\OC(=O)Cc1ccccc1)c1ccccn1`, the inhibition is -5.24%.

As to `N/C(=N\OC(=O)Cc1ccccc1[N+](=O)[O-])c1ccccn1`, the inhibition is -3.44%.

Consider `Cc1c(OC(C)C(=O)NCC(O)c2ccccc2)ccc2c3c(c(=O)oc12)CCC3` (stereo unspecified), for which the inhibition is 3.79%.

As to `CNC(=O)c1c(NC(=O)c2ccc(S(=O)(=O)N3CCCCC3C)cc2)sc2c1CCN(C)C2` (stereo unspecified), the inhibition was -4.17%.

Turning to `CCc1ccc(Nc2n[n+](-c3ccccc3)c(-c3cccc(C)c3)s2)cc1`, the inhibition was -15%.

Regarding `Fc1ccc(-[n+]2nc(Nc3ccccc3)sc2-c2cccc(Cl)c2Cl)cc1`, the inhibition is 1.31%.

Turning to `CCc1ccc(Nc2n[n+](-c3ccccc3)c(-c3cccc(Cl)c3Cl)s2)cc1`, the inhibition is -1.96%.

In the case of `Fc1ccc(-[n+]2nc(Nc3ccccc3)sc2-c2c3ccccc3cc3ccccc23)cc1`, the inhibition was 10.5%.

As for `COc1ccc(S(=O)(=O)CCC(=O)N2CC(=O)N(CCc3ccccc3)C(=O)C2)cc1`, the inhibition was -13.4%.

For the compound `CSc1ncc(/C=C2/C(=O)NC(=O)N(C)C2=O)cn1`, the inhibition was 6.14%.

Turning to `CC1Cc2ccccc2N1C(=O)c1ccc2c(c1)OCO2` (stereo unspecified), the inhibition is -9.71%.

For the compound `CCCOc1cccc(OCC(=O)Nc2nc3ccccc3[nH]2)c1`, the inhibition was -2.2%.

For the compound `CC(C)/C=C1\CC/C(=C\c2ccc(N(C)C)cc2)C1=O`, the inhibition is -9.13%.

With `CN(C)c1ccc(/C=C2\CCC/C(=C\c3ccccc3)C2=O)cc1`, the inhibition is -5.05%.

With `O=C1C(=O)N(CCCn2ccnc2)C(c2ccc(Cl)cc2)/C1=C(\O)c1ccc2c(c1)OCCO2` (stereo unspecified), the inhibition was 4.67%.

As to `Cc1ccc(SCC(=O)NCCc2ccccc2)cc1`, the inhibition was 4.08%.

`O=C(Nc1ccc2c(c1)OCO2)C1COc2ccccc2O1` (stereo unspecified): the inhibition was -3.64%.

Consider `O=C(Nc1cc([N+](=O)[O-])c2[nH]c(=O)c3ccccc3c2c1)C(F)(F)F`, for which the inhibition is 1.69%.

The values above are taken from PubChem BioAssay AID504329 (Southern Research Specialized Biocontainment Screening …, 2011).
